# Laboratory results published in PubChem BioAssay.
# Assay: basal RPMI8226 mitochondrial membrane potential changes, profiling panel, cell-based, JC-1 fluorescence, 24 h, 100 nL compound (AID 1169); note: test concentration not given here
# Conditions: RPMI8226 myeloma, JC-1 mitochondrial potential fluorescence, higher = more signal
row,Compound,z-score
1,CCOC(=O)C[C@H]1[C@H](OC(=O)Cc2ccc3c(c2)OCO3)[C@@H](NC(=O)c2ccc3ccccc3n2)c2cc(OCCCO)ccc2N1C(=O)c1ccccc1,-0.169
2,COc1ccc([Si](C)(C)[C@@H]2[C@@H](CC(=O)N(CCO)Cc3ccccc3)O[C@]3(C(=O)N(Cc4cccc(N5CCCCC5=O)c4)c4ccccc43)[C@H]2C)cc1,-0.654
3,C=C[C@@H](OC)[C@H](OC(=O)Nc1ccc(OC)cc1)c1ccc(O)c(F)c1,-0.276
4,CCCCCC1=C2CNC(C)(C(=O)OC)C=C2C(C)C1=O (stereo not given),0.782
5,O=C1NC(=O)C2C1C=CC(C(O)c1ccco1)N2Nc1ccc(Cl)cc1Cl (stereo not given),-0.977
6,CCC#CCN(Cc1ccccc1Br)[C@H](/C=C/C1CC1)[C@@H](O)Cc1ccccc1,-0.774
7,COc1ccc([Si](C)(C)[C@@H]2[C@@H](CC(=O)N3Cc4ccccc4C[C@H]3CO)O[C@]3(C(=O)N(Cc4ccc(N5C(=O)c6cccc7cccc5c67)cc4)c4ccccc43)[C@H]2C)cc1,-0.0572
8,[N-]=[N+]=Nc1ccccc1C[C@@]1(C(=O)NCCN2CCOCC2)N=C(c2ccc(OCCCO)cc2)O[C@@H]1c1ccccc1N=[N+]=[N-],-1.26
9,CC1=C2[C@@H](CCc3ccccc3)OB(O)C[C@@H]2[C@@H]2C(=O)N(Cc3ccccc3)C(=O)[C@@H]2C1,0.49
10,CC1CC/C=C\[C@H]2OC34C=CCN(Cc5ccccc5)C(=O)[C@H]3N(C(CO)C(C)C)C(=O)[C@@H]4C2C(=O)O1 (stereo not given in full),-0.795
11,COc1cccc(C)c1NC(=O)O[C@H]1[C@H](OC(=O)Nc2ccc3c(c2)OCO3)[C@@H](OC(=O)Nc2ccc3c(c2)OCO3)[C@@H](OC)O[C@@H]1CO,-0.863
12,Cc1ccccc1C(O)C1C=CC2C(=O)NC(=O)C2N1Nc1ccccn1 (stereo not given),0.551
13,CCCCC(=C=CC[C@H](O)c1ccc(OCCO)cc1)CCO,-0.573
14,CC(c1ccccc1)C(O)C1C=CC2C(=O)N(C)C(=O)C2N1Nc1ccccc1 (stereo not given),0.446
15,C=CCC(OC(C)=O)[C@@H]1[C@@H](N(Cc2ccc(-c3cccc(C(F)(F)F)c3)o2)C(=O)Cc2ccc(OC)cc2)c2cc(OCCCO)ccc2N1C(=O)c1ccc(-c2ccccc2)cc1 (stereo not given in full),0.498
16,Cc1ccc(S[C@]2(C(=O)NC(C)C)CC(=O)N(Cc3cc(C(F)(F)F)cc(C(F)(F)F)c3)[C@@H]2c2ccc(CO)cc2)cc1,-0.555
17,CCOC(=O)C[C@H]1[C@H](OC(=O)c2cc3ccccc3oc2=O)[C@@H](NC(=O)CC(C)C)c2cc(OCCCO)ccc2N1C(=O)c1ccc2ccccc2n1,-0.272
18,COc1ccc(CCNC(=O)[C@@]2(c3ccc([N+](=O)[O-])cc3)CC(=O)N(C3CCCCC3)[C@@H]2c2ccc(CO)cc2)cc1,0.562

row,Compound,z-score
1,C[C@@H]1NC(=O)[C@@H](Cc2ccccc2)NC(=O)[C@@]23C(=O)N[C@@H](Cc4ccccc4)C2[C@H](C)[C@@]2(C)O[C@H]2C3/C=C/C/C=C\CNC1=O (stereo not given in full),-0.0163
2,CCC1=C2CN(Cc3ccccc3)[C@@H](C(=O)Cc3ccccc3)C2C=CCC1 (stereo not given in full),0.424
3,N#Cc1ccc(NN2C(C(O)c3ccc(Br)cc3)C=CC3C(=O)N(c4ccccc4)C(=O)C32)cc1 (stereo not given),0.244
4,OCCCC1=CC(c2ccc(CN3CCCC3)cc2)N(Cc2cc3c(cc2Br)OCO3)CC1 (stereo not given),0.406
5,O=C(O)[C@@H]1C[C@@H]2C(=O)N3CCC[C@H]3C(=O)N2[C@@H]1c1ccc(O)cc1,-0.704
6,CC(C)[Si]1(C(C)C)OCc2cc(-c3ccc(-c4ccc(Cl)c(Cl)c4)o3)nc(-c3ccccc3)c21,0.194
7,COc1ccc([Si](C)(C)[C@@H]2[C@@H](CCO)O[C@]3(C(=O)N(Cc4ccccc4)c4ccc(N5C(=O)c6cccc7cccc5c67)cc43)[C@H]2C)cc1,-0.751
8,C=C[C@H](C)[C@H](OC(=O)Nc1ccc(SC)cc1)c1ccc(OCCO)cc1,-0.781
9,CCOC(=O)C[C@H]1[C@H](OC(=O)c2cc3ccccc3oc2=O)[C@@H](NC(=O)c2ccc3ccccc3n2)c2cc(OCCCO)ccc2N1C(=O)Cc1ccc(OC)cc1,0.498
10,O=C(NCCN1CCOCC1)[C@@H]1c2ccccc2C(=O)N(Cc2ccccc2Cl)[C@H]1c1ccc(CO)cc1,-0.695
11,COC(=O)[C@@]1(Cc2ccc(F)cc2)[C@H]2c3cc(C(=O)N4CCCC4)n(Cc4ccc(C)c(F)c4F)c3C[C@H]2CN1C(=O)c1ccccc1,-0.59
12,CCCCC(CC)C(O)C1C=CC2C(=O)N(c3ccccc3)C(=O)C2N1Nc1ccccc1F (stereo not given),0.51
13,[N-]=[N+]=Nc1ccccc1C[C@]1(C(=O)O)COC(c2ccc(OCCCO)cc2)=N1,-0.329
14,CC(=O)NCCCC[C@@H]1NC(=O)[C@@H]2C[C@H](C(=O)NCCCCCN)[C@H](c3cccc(OCCO)c3)N2C1=O,-0.721
15,COc1ccc(C#Cc2ccc3c(c2)[C@]2(C(=O)N3)[C@H](c3ccc(OCCO)cc3)N3[C@H](c4ccccc4)[C@H](c4ccccc4)OC(=O)[C@H]3[C@@H]2C(=O)NC[C@H](O)c2ccccc2)cc1,-0.808
16,CC(C)NC(=O)[C@@]1(C)c2ccccc2C(=O)N(Cc2ccc(OC(F)(F)F)cc2)[C@H]1c1ccc(CO)cc1,-0.547
17,CCCC[C@@H](O)C1=C(COC)C[C@H]2C(=O)N(Cc3ccccc3)C(=O)[C@H]2[C@H]1CO,-0.851
